For 21 compounds, growth inhibition results are on record in PubChem BioAssay (NCI).

Compounds without any hit were thinned out: in the full panel of roughly 79,000, 15% have a hit. Values without a mark were called inactive. Active and inactive are the calls of the source. Cut-off read from the data, not from the text of the source: active = growth inhibition above about 70%; inactive = the rest.

A short description of experiment [1]: NCI Yeast Anticancer Drug Screen. Data for the rad50 strain (AID 155).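 Note: 0% = growth of vehicle-only cultures of the same strain.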 The note with it: S. cerevisiae rad50 strain growth inhibition; at 50.0 µM; stronger effect = higher value. The gist of the method: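 Genetically altered yeast (DNA repair pathway); compound treatment; growth inhibition vs vehicle ctrl.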
A short description of experiment [2]: NCI Yeast Anticancer Drug Screen. Data for the mec2-1 strain (AID 157). To be noted: S. cerevisiae mec2-1 strain, at 50.0 µM, stronger effect = higher value. The gist of the method: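 Yeast mec2-1 mutant treated with compound. Readout: growth inhibition vs vehicle controls.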
Experiment [3] in a line: NCI Yeast Anticancer Drug Screen. Data for the sgs1 mgt1 strain (AID 161).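 Note: 0% = growth of cultures given vehicle only.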 The note with it: S. cerevisiae sgs1 mgt1 strain, at 50.0 µM, stronger effect = higher value. In outline:
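Mutant yeast exposed to compound; growth scored against vehicle-only wells.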

Experiment [4] in a line: NCI Yeast Anticancer Drug Screen. Data for the cln2 rad14 strain (AID 165).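 Note: 0% = growth equal to vehicle treated cultures.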 The note with it: S. cerevisiae cln2 rad14 strain, at 50.0 µM, stronger effect = higher value. The gist of the method: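 cln2 rad14 yeast strain; compound exposure; growth inhibition read vs vehicle controls.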
Experiment [5] is described as follows: NCI Yeast Anticancer Drug Screen. Data for the bub3 strain (AID 167). The note with it: S. cerevisiae bub3 mutant strain, at 50.0 µM, stronger effect = higher value. In outline:
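Yeast carrying a defined mutation is treated with each compound, and growth is compared with that of vehicle-exposed cells to give inhibition.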

Experiment [6] can be described thus: NCI Yeast Anticancer Drug Screen. Data for the mlh1 rad18 strain (AID 175). To be noted: S. cerevisiae mlh1 rad18 strain growth inhibition; at 50.0 µM; stronger effect = higher value. The gist of the method: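 Yeast w/ defined DNA-repair lesions; compound exposure; growth vs vehicle controls → % inhibition.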

Consider `O=C(O)/C=C/c1ccccc1C(=O)O`, for which the growth inhibition in experiment [1] is 11.3%; in experiment [2] it was -4.3%; in experiment [3], 4.05%; in experiment [4] it was -13.2%; in experiment [5] it was -11.4%; in experiment [6] it was 6.05%.
Take `CC(C)(C)OC(=O)C1/C(=C/CO)CN1C(=O)OC(C)(C)C` (stereo unspecified): the growth inhibition in experiment [1] is -17.9%; in experiment [2], -36.2%; in experiment [3], -12.2%; in experiment [4], 7.4%; in experiment [5], -12.1%; in experiment [6], -28.9%.
Turning to `CCSC1(SCC)C2(CCCCC2)C(=O)C12CCCCC2`, the growth inhibition in experiment [1] was -5.55%; in experiment [2] it was 17.1%; in experiment [3], 9.1%; in experiment [4], -12.1%; in experiment [5] it was 13.1%; in experiment [6] it was 78.1% (active).
Consider `CCCCOC1NC(=O)Oc2ccccc21` (stereo unspecified), for which the growth inhibition is -9.35% in experiment [1]; 4% in experiment [2]; -3.15% in experiment [3]; -28.5% in experiment [4]; -4.95% in experiment [5]; 15.1% in experiment [6].
As to `O=S(=O)(Nc1ccccc1Cl)c1ccc(F)cc1`, the growth inhibition in experiment [1] was -5.85%; in experiment [2] it was -16.1%; in experiment [3] it was -6.6%; in experiment [4], 4.7%; in experiment [5] it was -24%; in experiment [6], 20.9%.
In the case of `O=[N+]([O-])c1ccc(N=NNc2ccc([N+](=O)[O-])cc2)cc1`, the growth inhibition was 4.5% in experiment [1]; -13% in experiment [2]; -2.05% in experiment [3]; -38.1% in experiment [4]; -2.95% in experiment [5]; 5.4% in experiment [6].
Take `CC(C)(C)c1ccc(Sc2cccc3c2C(=O)c2c(Cl)cccc2C3=O)cc1`: the growth inhibition in experiment [1] is -11.3%; in experiment [2], -4.1%; in experiment [3], -27.1%; in experiment [4] it was -8.1%; in experiment [5], 0.55%; in experiment [6], -0.85%.
`CCOC(=O)C(C#N)C1(C(C#N)C(=O)OCC)C(=O)Nc2ccccc21` (stereo unspecified): the growth inhibition in experiment [1] was 1.8%; in experiment [2], 14.6%; in experiment [3] it was 19.8%; in experiment [4], 21.8%; in experiment [5], 24.7%; in experiment [6], 32.3%.
On to `N#Cc1nc(CC(=O)c2ccncc2)c(CC(=O)c2ccncc2)nc1C#N`, for which the growth inhibition is 8% in experiment [1]; 11.9% in experiment [2]; 35.9% in experiment [3]; 13.5% in experiment [4]; -10.9% in experiment [5]; 53.1% in experiment [6].
In the case of `O=C(CBr)c1cc(-c2ccc(Cl)cc2)nc2c(-c3ccccc3)cccc12`, the growth inhibition in experiment [1] is 14.2%; in experiment [2], 1.2%; in experiment [3] it was 27.6%; in experiment [4], 48.9%; in experiment [5], 2.15%; in experiment [6] it was 14.4%.
For the compound `Cn1c(C(F)(F)F)nc2nc(Cl)c(Cl)nc21`, the growth inhibition in experiment [1] is 16.6%; in experiment [2], 0.05%; in experiment [3] it was 20.7%; in experiment [4], 21.2%; in experiment [5], -32%; in experiment [6], 46%.
For the compound `COC(=O)CN(CC(=O)OC)C(C)=O`, the growth inhibition in experiment [1] is -9.2%; in experiment [2] it was -4.35%; in experiment [3] it was -0.05%; in experiment [4], 2.7%; in experiment [5] it was 13.5%; in experiment [6] it was 0.6%.
For the compound `COC(=O)C1(CC(=O)c2ccccc2)NC(=S)NC(=O)C1C#N` (stereo unspecified), the growth inhibition in experiment [1] is 1.85%; in experiment [2], -13.9%; in experiment [3] it was -24.4%; in experiment [4], -15.8%; in experiment [5], -33.5%; in experiment [6], -3.35%.
`C[n+]1ccccc1/C=C/C=C/c1ccccc1`: the growth inhibition in experiment [1] is 0.45%; in experiment [2], -13.1%; in experiment [3], 1.4%; in experiment [4] it was -17.3%; in experiment [5] it was -6.1%; in experiment [6], 1.9%.
Consider `C=C1C(=O)O[C@@H]2[C@@H]3[C@@H](C)C(=O)C=C[C@]3(C)CC[C@@H]12`, for which the growth inhibition in experiment [1] was -15.9%; in experiment [2], -49.1%; in experiment [3], -11.2%; in experiment [4], 7.05%; in experiment [5] it was -35.6%; in experiment [6], -14.9%.
Consider `CCc1ccccc1NC(=O)Sc1cccc(C)c1`, for which the growth inhibition in experiment [1] was -3%; in experiment [2], 27%; in experiment [3], 25.6%; in experiment [4] it was -12.9%; in experiment [5], 23%; in experiment [6], -28.9%.
Turning to `CCO/C(C)=N/NC(=O)c1n[nH]c2ccccc12`, the growth inhibition was 4.1% in experiment [1]; -1.45% in experiment [2]; -10.6% in experiment [3]; 0.05% in experiment [4]; -11.3% in experiment [5]; 12% in experiment [6].
In the case of `OC1c2ccccc2C(O)c2c1ccc1c2CN(Cc2ccccc2)CC1` (stereo unspecified), the growth inhibition is 5.05% in experiment [1]; 8.25% in experiment [2]; 1.95% in experiment [3]; 15.1% in experiment [4]; 1.3% in experiment [5]; 33.2% in experiment [6].
For the compound `Brc1ccc2noc(-c3ccccc3)c2c1`, the growth inhibition in experiment [1] was 29.4%; in experiment [2], 2.25%; in experiment [3] it was 31.6%; in experiment [4] it was -1.6%; in experiment [5], 9.95%; in experiment [6], 16.9%.
For `COc1ccccc1C1OC2=C(Nc3ccc(Cl)cc3N2)C1=O` (stereo unspecified), the growth inhibition was -6.5% in experiment [1]; -17.8% in experiment [2]; -17.5% in experiment [3]; -7% in experiment [4]; -23.7% in experiment [5]; -2.95% in experiment [6].
For the compound `C[N+]1=C2[B-](C(C)(C)C)=[N+](C(C)(C)C)[B-]2(C(C)(C)C)[N+](C)=C2[B-](C(C)(C)C)=[N+](C(C)(C)C)[B-]21C(C)(C)C` (stereo unspecified), the growth inhibition in experiment [1] was 2.65%; in experiment [2] it was 0%; in experiment [3] it was 9.35%; in experiment [4], -8.35%; in experiment [5], -4.1%; in experiment [6], -9.85%.
